# Test results: PubChem BioAssay (NCATS)
# Values joined by “and” are separate entries in the source; they are usually repeats but may differ in a detail not shown here. Equal values may be shown once. Records with an inconclusive call do not appear. Values without a mark were called inactive. Active and inactive are the calls of the source. The call rests on the fitted dose curve; in most records, active means well fitted curve in the direction sought with a large enough effect; inconclusive means small, poorly fitted or top-dose-only effect, or another doubt; inactive means no such curve, though single readings can be large; an effect the other way counts as inactive or inconclusive.
# Legend:
# [1] = Viability qHTS for spleen associated tyrosine kinase inhibitor (SYKi) naive MV4-11 cells (AID 1963823); further: nearly all actives have a fitted effect of over 40% in size
# Method in brief: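 SYKi-naive MV4-11 AML cells, 500 per well, were exposed to library compounds for 72 hr at 37 C, 5% CO2. Viability was then read by CellTiter-Glo luminescence after 10 min at room temperature.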
# [2] = Viability qHTS for spleen associated tyrosine kinase inhibitor (SYKi) drug resistant MV4-11 cells (AID 1963824); further: nearly all actives have a fitted effect of over 35% in size
# Method in brief: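 SYK-inhibitor-resistant MV4-11 AML cells were seeded at 500 per well onto compound and cultured 72 hours (37 °C, 5% CO2). CellTiter-Glo was then added, and after 10 min at room temperature, luminescence gave viability.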
# [3] = Quantitative highthroughput screen to assess conditional lethalithy of NOMO1 cells grown in RPMI1640 with untreated serum (RPMI+s) (AID 1963876); further: nearly all actives have a fitted effect of over 35% in size;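 on Viability: 100% = DMSO wells and 0% = empty wells without cells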
# Method in brief: (§1)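 Each medium arm—HPLM with 10% dialyzed FBS, or RPMI1640 with 5 mM glucose and 10% untreated or dialyzed FBS—was screened against an 11-point, 3-fold compound titration for 48 h at 37 °C, with CellTiter-Glo luminescence as endpoint.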
# [4] = Quantitative highthroughput screen to assess conditional lethalithy of NOMO1 cells grown in RPMI1640 with dialyzed fetal bovine serum (RPMI+ds) (AID 1963877); further: nearly all actives have a fitted effect of over 30% in size;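 on Viability: series mostly up to about 46 µM; 100% = DMSO control wells and 0% = empty wells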
# Method in brief: as §1
# [5] = Quantitative highthroughput screen to assess conditional lethalithy of NOMO1 cells grown in Human Plasma-Like Medium with dialyzed fetal bovine serum (HPLM+ds) (AID 1963878); further: nearly all actives have a fitted effect of over 35% in size;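 on Viability: 100% = DMSO wells and 0% = empty wells on each plate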
# Method in brief: as §1
# [6] = Quantitative highthroughput screen to assess conditional lethalithy of P12 Ichikawa cells grown in Human Plasma-Like Medium with dialyzed fetal bovine serum (HPLM+ds) (AID 1963879); conditions: Potency: viability; further: nearly all actives have a fitted effect of over 35% in size; on Viability: series mostly up to about 46 µM
# Method in brief: as §1
# [7] = Quantitative highthroughput screen to assess conditional lethalithy of P12 Ichikawa cells grown in RPMI1640 with dialyzed fetal bovine serum (RPMI+ds) (AID 1963880); conditions: Potency: P12-Ichikawa viability; further: nearly all actives have a fitted effect of over 35% in size;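 on Viability: 100% = DMSO wells and 0% = empty wells on each plate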
# Method in brief: as §1
# [8] = Quantitative highthroughput screen to assess conditional lethalithy of P12 Ichikawa cells grown in RPMI1640 with untreated serum (RPMI+s) (AID 1963881); conditions: Potency: viability; further: nearly all actives have a fitted effect of over 35% in size;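 on Viability: series mostly up to about 46 µM; 100% = DMSO wells and 0% = empty wells without cells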
# Method in brief: as §1
# [9] = Quantitative highthroughput screen to assess conditional lethalithy of SEM cells grown in Human Plasma-Like Medium with dialyzed fetal bovine serum (HPLM+ds) (AID 1963882); further: nearly all actives have a fitted effect of over 35% in size; on Viability: series mostly up to about 46 µM
# Method in brief: as §1
# [10] = Quantitative highthroughput screen to assess conditional lethalithy of SEM cells grown in RPMI1640 with unreated serum (RPMI+s) (AID 1963883); further: nearly all actives have a fitted effect of over 35% in size;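 on Viability: 100% = DMSO wells and 0% = empty wells without cells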
# Method in brief: as §1
# [11] = Cellular viability qHTS for adrenocortical cancer (ACC) cell line NCI-H295R (AID 1963990); further: nearly all actives have a fitted effect of over 60% in size;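 on activity change, negative = viability loss: 0% = DMSO only wells and -100% = full killing with cytotoxic reference compound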
# Method in brief: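 Compound titrations (up to 46 uM final) are applied to NCI-H295R cultures for 48 h at 37C. Viable cell number is estimated by CellTiter-Glo signal, normalised to DMSO and doxorubicin controls.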
# [12] = Quantitative highthroughput screen to assess conditional lethalithy of SEM cells grown in RPMI1640 with dialyzed fetal bovine serum (RPMI+ds) (AID 1963884); further: nearly all actives have a fitted effect of over 35% in size;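 on Viability: series mostly up to about 46 µM; 100% = DMSO control wells and 0% = empty wells without cells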
# Method in brief: as §1
# [13] = Cellular viability qHTS for adrenocortical cancer (ACC) cell line SW-13 (AID 1963989); conditions: SW-13 ACC cells viability, CellTiter-Glo, 48 h; activity (max response): hits give low values; further: nearly all actives have a fitted effect of over 65% in size;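 on activity (max response): cells grown in serum-free medium with ITS supplement; on the % scale 0 is the no-effect control and ±100 the full control effect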
# Method in brief: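 48 h treatment, SW-13 in ITS/DMEM serum-free; doses up to 46 uM; readout CellTiter-Glo luminescence; curve fit four-parameter logistic.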
# Potency means the concentration at half of the fitted maximal effect.
SMILES,Potency [1],Potency [2],Potency [3],Potency [4],Potency [5],Potency [6],Potency [7],Potency [8],Potency [9],Potency [10],Potency [11],Potency [12],activity (max response) [13],Potency [13],viability (% of control) [1],"viability, % of control [2]","activity change, negative = viability loss [11]"
CN(C)S(=O)(=O)c1ccc2c(c1)C(=Cc1cc3c([nH]1)CCCC3)C(=O)N2,833 nM (active),1660 nM (active),inactive,inactive,inactive,inactive,inactive,inactive,inactive,inactive,inactive,,,,,,
CCC(=O)NCC[C@@H]1CCc2ccc3c(c21)CCO3,inactive,inactive,inactive,inactive,inactive,inactive,inactive,inactive,3320 nM (active),5260 nM (active),inactive,5260 nM (active),-6.57%,,,,
CN(C)c1ccc(C(=O)NCCCCCCC(=O)NO)cc1,833 nM (active),742 nM (active),2960 nM (active),2350 nM (active),2640 nM (active),1480 nM (active),1180 nM (active),1480 nM (active),1320 nM (active),1320 nM (active),1410 nM (active),1180 nM (active),,4470 nM (active),,,
CC1(C)CC(=O)c2c(C(F)(F)F)nn(-c3ccc(C(N)=O)c(NC4CCC(O)CC4)c3)c2C1 (configuration not stated),20.9 nM (active),33.2 nM (active),209 nM (active),187 nM (active),235 nM (active),235 nM (active),148 nM (active),148 nM (active),148 nM (active),148 nM (active),447 nM (active),,,224 nM (active),,,
Nc1ccccc1NC(=O)c1ccc(CNc2nccc(-c3cccnc3)n2)cc1,291 nM (active),231 nM (active),2640 nM (active),2350 nM (active),2350 nM (active),2090 nM (active),2350 nM (active),2090 nM (active),743 nM (active),833 nM (active),355 nM (active),662 nM (active),,3980 nM (active),,,
CC(C)C1CCC(C(=O)N[C@H](Cc2ccccc2)C(=O)O)CC1 (some centres not stated),inactive,inactive,inactive,inactive,inactive,inactive,inactive,inactive,inactive,inactive,inactive,inactive,3.47% and 2.35%,,,,
OC(Cn1cncn1)(Cn1cncn1)c1ccc(F)cc1F,inactive,inactive,inactive,inactive,inactive,inactive,inactive,inactive,inactive,inactive,inactive,inactive,1.07% and 11%,,,,
O=P(O)(O)C(O)(Cn1ccnc1)P(=O)(O)O,,,inactive,inactive,inactive,inactive,inactive,inactive,inactive,inactive,,inactive,-1.67%,,79.2% [at 4.97 µM],89.7% [at 4.97 µM],-3.44% [at 3.81 µM]
COC(=O)Nc1cc(Nc2cc(NC3CC3)c3ncc(C#N)n3n2)c(Cl)c(N2CCN(C)CC2)c1,417 nM (active),662 nM (active),9330 nM (active),7410 nM (active),16600 nM (active),20900 nM (active),11700 nM (active),14800 nM (active),4170 nM (active),2630 nM (active),2240 nM (active),2340 nM (active),,2820 nM (active),,,
O=C(CCCCCCNC(=O)c1cnc(N(c2ccccc2)c2ccccc2)nc1)NO,2950 nM (active),2350 nM (active),18700 nM (active),16600 nM (active),14800 nM (active),6620 nM (active),5900 nM (active),7430 nM (active),7430 nM (active),5900 nM (active),14100 nM (active),7430 nM (active),,15800 nM (active),,,
O=C(c1ccc(F)cc1)C1CCN(CCn2c(=O)[nH]c3ccccc3c2=O)CC1,inactive,16800 nM (active),inactive,inactive,inactive,inactive,inactive,inactive,inactive,inactive,inactive,inactive,-13.7%,,,,
Cn1cnc2c(F)c(Nc3ccc(Br)cc3Cl)c(C(=O)NOCCO)cc21,296 nM (active),668 nM (active) and 164 nM (active) and 468 nM (active),590 nM (active),296 nM (active),296 nM (active),662 nM (active),743 nM (active),662 nM (active),662 nM (active),469 nM (active),inactive,469 nM (active),,,,,
